USP17 block – inhibitors of human USP17 deubiquitinase. actives 6.5% (n = 47,000). purified USP17, Ub-rhodamine cleavage fluorescence, 3 h. inhibition, % at 50 µM. A8MUK1
USP30 block – inhibitors of human USP30 deubiquitinase | inhibition, % at 25 µM | actives 5.3% (n = 47,000) | AID 1645860 | purified USP30, Ub-rhodamine cleavage fluorescence
Target sequence (Q70CQ3 whole entry, looked up): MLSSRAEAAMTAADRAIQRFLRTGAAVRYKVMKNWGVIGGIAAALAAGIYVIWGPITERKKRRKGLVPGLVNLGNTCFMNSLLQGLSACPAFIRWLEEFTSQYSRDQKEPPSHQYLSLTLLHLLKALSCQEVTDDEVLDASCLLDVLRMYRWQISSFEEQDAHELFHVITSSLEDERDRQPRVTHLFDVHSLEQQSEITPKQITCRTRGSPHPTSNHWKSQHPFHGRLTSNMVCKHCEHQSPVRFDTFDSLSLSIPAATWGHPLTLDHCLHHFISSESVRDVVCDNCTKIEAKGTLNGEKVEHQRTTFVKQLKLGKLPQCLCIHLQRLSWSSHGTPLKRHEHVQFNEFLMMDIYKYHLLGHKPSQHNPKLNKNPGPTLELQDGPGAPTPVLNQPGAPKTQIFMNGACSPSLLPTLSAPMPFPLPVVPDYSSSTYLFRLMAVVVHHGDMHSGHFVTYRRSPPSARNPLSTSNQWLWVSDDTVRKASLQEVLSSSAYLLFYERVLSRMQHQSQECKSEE
USP28 inh – human USP28 deubiquitinase inhibition; actives 3% (n = 47,000); Q96RU2; purified USP28, Ub-rhodamine cleavage fluorescence, 30 min; inhibition, % at 25 µM
OTUD3 inh – blocks human OTUD3 ubiquitin-rhodamine cleavage. Q5T2D3. purified OTUD3, Ub-rhodamine fluorescence, 2 h. inhibition, % at 25 µM. actives 0.7% (n = 47,000). AID 1645858
Starred values were filed as active, the others as inactive; i = inactive; . = not tested or not shown. The list is not random: actives were taken first. Their share in the collection is about 11%. Cut-off read from the data, not from the text of the source: active = inhibition above about 30%; inactive = the rest.

SMILES | USP17 block | USP30 block | USP28 inh | OTUD3 inh
O=C(O)C1C(C(=O)Nc2ccccc2)C2(c3ccccc3)C(=O)C1(c1ccccc1)C(c1ccccc1)=C2c1ccccc1 (stereo not drawn) | 94* | 82* | 86* | 64*
Cc1ccc(C2CCCCCN2C(=O)Nc2ccc3c(c2)OCO3)s1 (stereo not drawn) | 7 | 7 | 2 | 3
COc1ccc(-c2nc3nc(C)c(Cc4ccccc4)c(=O)n3[nH]2)cc1 | 74* | 51* | 19 | 4
COc1ccc(NS(=O)(=O)c2cc(NC(=O)C3CC3)ccc2N2CCCCC2)cc1 | -3 | 6 | 2 | -3
N#Cc1cc(C(=O)c2ccc(Cl)cc2)c[nH]1 | 51* | 29 | 28 | 3
Cc1cccc(C(=O)N2CCc3cc(-c4nc(NC(=O)CNc5ccccc5)sc4C)ccc32)c1 | 60* | 20 | 17 | 9
O=C(CC1c2ncccc2C(=O)N1c1ccccc1)N1CCC2(CC1)OCCO2 (stereo not drawn) | 3 | -4 | -5 | 1
CCc1nc(-c2ccc(C(=O)Nc3cccnc3)cc2)no1 | -4 | -7 | 49* | 13
O=C1Nc2ccc(S(=O)(=O)NCCCCCCNS(=O)(=O)c3ccc4c5c(cccc35)C(=O)N4)c3cccc1c23 | 17 | -293 | 38* | -54
CCCOc1c(Br)cc(C(=O)Nc2ccccc2OC)cc1OC | 16 | 10 | 11 | 14
Cc1ccc(C2CC(=O)C3=C(C2)Nc2ccccc2N(C(=O)c2ccccc2)C3c2ccccc2)cc1 (stereo not drawn) | 26 | 43* | 23 | 10
COCCCNC(=O)c1ccc(Cn2c(=O)c3ccccc3n(CC(=O)NCc3ccco3)c2=O)cc1 | -34 | -5 | -3 | -17
Cc1cc(Cl)ccc1OCC(=O)NCC(C)NC(=O)COc1ccc(Cl)cc1C (stereo not drawn) | -7 | -20 | -1 | 1
O=C(Cc1ccccc1)N1CCN(c2nc3c(F)cc(F)cc3s2)CC1 | -12 | 8 | 6 | 6
O=S(=O)(c1ccccc1)c1nnn2c1nc(Nc1ccc(F)cc1)c1ccccc12 | 5 | 17 | 0 | 6
O=C(NCc1ccccc1)C1CCN(c2cnc(N3CCCCCC3)nc2)CC1 | -27 | -115 | -8 | -28
O=C(O)C1CC(=O)N(Cc2ccc3c(c2)OCO3)C1 (stereo not drawn) | -1 | 0 | 11 | 4
COc1cc2ccccc2cc1C(=O)N1CCc2ccccc21 | 1 | 6 | 17 | 2
O=C(NCc1ccc(Cl)cc1)NCc1cnn2ccccc12 | 29 | 39* | 12 | -7
COc1ccc2nc(Nc3ncc4c(n3)CCCC4=O)nc(C)c2c1 | 38* | 52* | 13 | 8
COc1ccc(C(=O)Nc2cc(C)c(O)c(-c3nc4ncccc4o3)c2)cc1Cl | 19 | -48 | 0 | 12
O=C(NC(Cc1ccccc1)c1nc2ccccc2[nH]1)c1ccc(-n2cnnn2)cc1 (stereo not drawn) | 11 | 19 | 2 | 7
O=c1cc(-c2ccc(F)cc2)oc2ccc(F)cc12 | 31* | 0 | -10 | -2
c1ccc(-c2cc3nc(NCCc4ccncc4)ccn3n2)cc1 | 0 | 2 | -2 | -1
O=C(NCc1ccc(F)cc1)C1CCN(c2cnc(N3CCCCC3)nc2)CC1 | 5 | -10 | 69* | 6
SMILES | USP17 block | USP30 block | USP28 inh | OTUD3 inh
Cn1nc(CO)c2c1CCN(C(=O)c1ccc3c(c1)OCO3)C2 | 5 | 16 | 7 | 5
Cc1ccnc(C(=O)N2CCN(c3ccc(Nc4ccncc4)nn3)CC2)n1 | -1 | -12 | -12 | -8
CCc1ccccc1NC(=O)CN1C(=O)CSc2ncccc21 | -27 | -62 | -8 | -15
COCCCn1c(C(=O)Nc2ccc(OC)cc2)cc2c(=O)n3ccccc3nc21 | 1 | -8 | -16 | -6
O=C(CSc1n[nH]c(-c2cc(Br)ccc2O)n1)NCCc1ccccc1 | 38* | 11 | 25 | 11
COc1ccc(C(=O)Nc2cnc(-c3ccccc3)nc2)cc1 | 38* | -17 | -10 | -7
COc1cc(/C=C/C(=O)OCC(=O)Nc2ccc([N+](=O)[O-])cc2OC)ccc1O | . | 66* | 84* | 47*
N#Cc1cnc2cc(-c3cccs3)nn2c1N | 8 | 29 | 14 | 11
Cc1cc(-c2cnc(N3CCCC(C)C3)nc2C2CCN(C(=O)/C=C\C(=O)O)CC2)on1 (stereo not drawn) | -10 | 5 | 6 | -2
Cc1cccc(C(=O)OCC(=O)Nc2ccc3[nH]c(=O)[nH]c3c2)c1C | 40* | 52* | 40* | 17
CC12CCCC(O1)c1c(cc3c(c1O)C(=O)c1c(O)cc(O)cc1C3=O)O2 (stereo not drawn) | -22 | -125 | -26 | -24
CC(C)c1ccc(S(=O)(=O)N2CCCC(c3nc(-c4cccnc4)no3)C2)cc1 (stereo not drawn) | 52* | 82* | 21 | 29
CC1(C)C(=O)Nc2ccccc2N1C(=O)COc1ccc(-c2nnco2)cc1 | 4 | 9 | -1 | 2
Cc1cc(=O)n(CC(=O)Nc2ccccc2)c(Nc2ccc(F)cc2)n1 | 69* | 63* | 43* | -1
Cc1ccc(S(=O)(=O)N2CCOCC2CCc2cnccn2)cc1 (stereo not drawn) | -2 | 6 | -5 | 0
Cc1cc(N(C)C)nc(N2CCN(S(=O)(=O)c3ccc(Br)cc3)CC2)n1 | 5 | 16 | 19 | 5
O=C(Nc1ccccc1-c1nc(-c2ccccn2)no1)c1cc(Cl)ccc1Cl | 56* | 60* | 44* | 3
CC[C@H]1OC(=O)[C@H](C)[C@@H](O[C@H]2C[C@@](C)(OC)[C@@H](O)[C@H](C)O2)[C@H](C)[C@@H](O[C@@H]2O[C@H](C)C[C@H](N(C)C)[C@H]2O)[C@](C)(O)C[C@@H](C)C(=O)[C@H](C)[C@@H](O)[C@H]1C | 15 | -2 | 5 | 5
CS(=O)(=O)n1nc(NCc2ccc(F)cc2)nc1NCc1ccc(F)cc1 | 0 | 3 | 4 | 33*
CN(C)C(=O)c1ccc(OC2CCN(C(=O)c3ccc(Cl)cc3)CC2)nc1 | -11 | 1 | 5 | 2
O=C(c1noc2c1CCCC2)N1CCC(O)(CN2CCOCC2)C1 (stereo not drawn) | 1 | -6 | -7 | -1
CC1CCCCN1CCCNC(=O)c1ccc(N2CCc3ccccc32)s1 (stereo not drawn) | 28 | 24 | 56* | 19
Cc1cc(C)cc(-n2c(-c3ccc([N+](=O)[O-])cc3)cn3c4c(=O)n(C)c(=O)n(C)c4nc23)c1 | 11 | 22 | 6 | 14
COc1ccc(C2C3=C(CC(c4ccc(C)cc4)CC3=O)Nc3ccccc3N2C(=O)c2ccccc2)cc1 (stereo not drawn) | 23 | 12 | 13 | 2
CC(=O)Nc1ccc(OCC(O)CN2CCN(c3ccc(F)cc3)CC2)cc1 (stereo not drawn) | -6 | 0 | -8 | -7
c1cnc(N2CCCC(c3nc(N4CCOCC4)ncc3-c3cccnc3)C2)nc1 (stereo not drawn) | -1 | -18 | 0 | 1
Cc1nc(SCC(=O)Nc2cc(Cl)ccc2C)c2oc3ccccc3c2n1 | 26 | 53* | 20 | 17
O=C1NCCNC(=O)C2(C/C=C/COc3ccccc31)CCCN(C(=O)c1ccncc1)C2 (stereo not drawn) | 10 | 19 | 14 | 13
O=C(NCc1ccc(F)cc1)Nc1ccc(-c2nnc(-c3ccccc3)o2)cc1 | 72* | . | . | -2
COc1ccc(Cl)cc1-n1nnc(C(=O)Nc2ccc(C)cc2C)c1C | 31* | 13 | 24 | 7
